Among the data in the supplement of paper PMC4894684 are parasite growth values, retold here.

Counter-ions that a name gives are not always drawn. ± gives the standard deviation of the averaged measurements. Where only a bound is given, the exact number is not on record here.

The subject of the assay is Toxoplasma gondii RH (in HFF). In words: parasite growth relative to the screen mean (all compounds = 100%); higher = less inhibition of parasite growth. To be noted: 5 µM; 72 h; oxygen 21 %. In short, it runs like this: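 Growth values are relative to the mean of the whole screen and averaged over duplicate screens, with all compounds together set to 100%. Parasites (RH β-Gal–GFP Toxoplasma, MOI 1:5) were added within 2 h of pinning compounds at 5 µM final onto confluent human foreskin fibroblasts and grown 72 h at 21% O2. Parasite number came from CPRG β-Gal readings against in-plate standard curves.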

In turn, `CCCc1c(OCC(O)COc2ccc3c(=O)cc(C(=O)O)oc3c2CCC)ccc(C(C)=O)c1O` (stereo unspecified) registered a parasite growth of 96.9 ± 7.1%.

Turning to `c1ccc(C(NCc2cccnc2)(c2ccccc2)c2ccccc2)cc1`, the parasite growth amounted to 48.8 ± 13%.

`COC(=O)C[C@](O)(CCCC(C)(C)O)C(=O)O[C@@H]1C(OC)=C[C@]23CCCN2CCc2cc4c(cc2[C@H]13)OCO4` [Homoharringtonine]: the parasite growth is less than 0%.

Regarding `NC(=O)OCC(COC(N)=O)c1ccccc1` [Felbamate], the parasite growth was 85.9 ± 60%.

In turn, `COc1cc(CNC(=O)CCCC/C=C/C(C)C)ccc1O` [(E)-Capsaicin] yielded a parasite growth of 135 ± 14%.

Take `CCCCCCCCCCCCCCCC(=O)C(F)(F)F`: the parasite growth is 108 ± 7.6%.

In turn, `O=S(=O)(NCCNC/C=C/c1ccc(Br)cc1)c1cccc2cnccc12` [H 89 dihydrochloride] showed a parasite growth of 26.2 ± 27%.

The compound `N[C@@H](CS(=O)O)C(=O)O` [L-Cysteinesulfinic acid] registered a parasite growth of 61 ± 6.7%.

With `O=C(O)C(=O)O.[NH-][C@@H]1CCCC[C@H]1[NH-].[Pt+2]` [Oxaliplatin], the parasite growth was determined as 143 ± 2.5%.

Regarding `COc1ccccc1C1(O)CCN(CCCn2c3ccccc3c3ccccc32)CC1` [NNC 05-2090 hydrochloride], the parasite growth is less than 0%.

In the case of `O=C(O)Cc1ccc(OCCNC[C@H](O)c2ccccc2)cc1` [ZD 2079 hydrochloride], the parasite growth was 119 ± 12%.

As for `CN(C)CCCSc1ccccc1NC(=O)/C=C/c1ccccc1` [Cinanserin hydrochloride], the parasite growth turned out to be 120 ± 9.6%.

With `COc1ccc(CCN(C)CCCN2CCc3cc(OC)c(OC)cc3CC2=O)cc1OC` [Zatebradine hydrochloride], the parasite growth stood at 103 ± 1.8%.

The compound `CC(C)NC[C@H](O)COc1cccc2ccccc12` [(S)-(-)-Propranolol hydrochloride] gave a parasite growth of 81.8 ± 3.3%.

For the compound `O=C(OCCN1CCOCC1)C1(c2ccccc2)CCCCC1` [PRE-084 hydrochloride], the parasite growth was 99.6 ± 19%.

`NC(N)=NC(N)=Nc1cccc(Cl)c1` [m-Chlorophenylbiguanide hydrochloride]: the parasite growth was 133 ± 15%.

With `N=C(N)NC(=O)Cc1c(Cl)cccc1Cl` [Guanfacine hydrochloride], the parasite growth worked out at 162 ± 45%.

With `Cc1cc(/C(=C/Nc2ccc(Cl)cc2)C(=O)Nc2ccc(Cl)cc2)on1`, the parasite growth amounted to 139 ± 40%.

Take `CCCCOC(=O)c1cc2c(cn1)[nH]c1ccccc12`: the parasite growth is 150 ± 37%.

In turn, `Cc1cc(NC(=O)Nc2ccc(N(C)C)cc2)c2cc(F)cc(F)c2n1` showed a parasite growth of 159 ± 3.7%.

Compound `N[C@@H](CSS(=O)(=O)O)C(=O)O` [S-Sulfo-L-cysteine sodium salt] showed a parasite growth of 101 ± 6.6%.

Turning to `c1cnc(N2CCN(Cc3ccc4c(c3)OCO4)CC2)nc1` [Piribedil], the parasite growth was 70.3 ± 8.6%.

`O=C1CCC(N2C(=O)c3ccccc3C2=O)C(=O)N1` (stereo unspecified) [Thalidomide] returned a parasite growth of 151 ± 46%.

For `CCCNC(=O)N1N=C(c2ccc(N)cc2)c2cc3c(cc2C1C)OCO3` (stereo unspecified), the parasite growth is 99.9 ± 32%.

Turning to `COc1ccc(/C=C/C(=O)Nc2ccccc2C(=O)O)cc1OC` [Tranilast], the parasite growth came to 111 ± 30%.

For `COc1ccc(CC(=O)NC(/N=C(\NC#N)Nc2cccc3ncccc23)C(C)(C)C)cc1OC` (stereo unspecified), the parasite growth was 123 ± 17%.

The compound `COc1ccc2c(c1)c(CC(=O)O)c(C)n2C(=O)c1ccc(Cl)cc1` [Indomethacin] returned a parasite growth of 150 ± 30%.

Compound `O=C1NC(=O)C(c2ccccc2[N+](=O)[O-])=C1Nc1ccc(O)c(Cl)c1` returned a parasite growth of 155 ± 3.7%.

With `C[C@@H]1CN(CCCn2c3ccccc3c3ccccc32)C[C@H](C)N1` [Rimcazole dihydrochloride], the parasite growth came to 31.8 ± 4.5%.

With `O=C(NCCCN1CCC2(CC1)OCc1ccccc12)[C@H]1CCCN1Cc1ccccc1`, the parasite growth came out at 136.9 ± 0.99%.

On to `Cc1noc(NS(=O)(=O)c2cccc3c(N(C)C)cccc23)c1C`, for which the parasite growth stood at 59.8 ± 11%.

On to `CCc1nn(CCCN2CCN(c3cccc(Cl)c3)CC2)c(=O)n1CCOc1ccccc1` [Nefazodone hydrochloride], for which the parasite growth was determined as 139 ± 7.4%.

For the compound `CCS(=O)(=O)N(C)[C@H]1c2cc(C#N)ccc2OC(C)(C)[C@@H]1O` [(-)-[3R,4S]-Chromanol 293B], the parasite growth was determined as 121 ± 9.2%.

With `CC(C)NCC(O)c1ccc2ccccc2c1` (stereo unspecified) [Pronethalol hydrochloride], the parasite growth was found to be 117 ± 28%.

In the case of `NS(=O)(=O)c1cc2c(cc1Cl)NC(C1CC3C=CC1C3)NS2(=O)=O` (stereo unspecified) [Cyclothiazide], the parasite growth stood at 118 ± 1.8%.

The compound `CNCCCCOc1ccccc1Cc1ccccc1` [Bifemelane hydrochloride] gave a parasite growth of 43.6 ± 3.2%.

With `c1ccc2oc(C3=NCCN3)cc2c1` [2-BFI hydrochloride], the parasite growth was determined as 109 ± 12%.

The compound `COC(=O)[C@H]1[C@H]2C[C@@H]3c4[nH]c5cc(OC)ccc5c4CCN3C[C@H]2C[C@@H](OC(=O)c2cc(OC)c(OC)c(OC)c2)[C@@H]1OC` [Reserpine] displayed a parasite growth of 78.4 ± 47%.

`C=CCN1CCc2cc(O)c(O)cc2C(c2ccccc2)C1` (stereo unspecified) yielded a parasite growth of 135 ± 1.6%.

For `N=C(N)NC(=O)c1nc(Cl)c(N)nc1N` [Amiloride hydrochloride], the parasite growth was determined as 102 ± 30%.

`COc1ccc(-c2oc3cc(OC)ccc3c2C(=O)c2ccc(C#N)cc2)cc1` displayed a parasite growth of 81.1 ± 22%.

Compound `CC(C(=O)O)c1ccc(-c2ccccc2)c(F)c1` (stereo unspecified) [Flurbiprofen] registered a parasite growth of 139 ± 26%.

Compound `Nc1nccc(-c2ccc3noc(-c4ccc(Cl)cc4)c3c2)n1` [PIM 1 Inhibitor 2] gave a parasite growth of 69.9 ± 15%.

In turn, `OC(CN1CCC(Cc2ccc(F)cc2)CC1)c1ccc(Cl)cc1` (stereo unspecified) [Eliprodil] gave a parasite growth of 93.6 ± 21%.

In turn, `CN(C)C(=O)n1nnnc1Cc1ccc(-c2ccccc2)cc1` came in with a parasite growth of 84.9 ± 38%.

With `Nc1nc2c(ncn2COCCO)c(=O)[nH]1` [Acyclovir], the parasite growth turned out to be 124 ± 28%.

The compound `COc1ccc(C2CNC(=O)C2)cc1OC1CCCC1` (stereo unspecified) [Rolipram] returned a parasite growth of 92.1 ± 23%.

Compound `CN1Cc2c(C(=O)OC(C)(C)C)ncn2-c2ccsc2C1=O` returned a parasite growth of 55.6 ± 4.8%.

Consider `COc1cc2c(cc1C(F)(F)F)N(C(=O)Nc1cc(F)cc(-c3cccnc3)c1)CC2`, for which the parasite growth turned out to be 29.9 ± 3.3%.

Regarding `COc1ccc(Nc2ncnc3ccc(OC)cc23)cc1` [MPMQ hydrochloride], the parasite growth came to 146 ± 14%.

Compound `COc1cc2ncnc(Nc3ccc(Cl)cc3F)c2cc1OC` registered a parasite growth of 28.9 ± 13%.

For the compound `CN1CCN(CCc2ccc(Cl)c(Cl)c2)CC1` [BD 1063 dihydrochloride], the parasite growth worked out at 50.9 ± 5.6%.

The compound `CC(CCCCC(=O)Nc1ccc(C(F)(F)F)cc1)NCCc1cnc[nH]1` (stereo unspecified) [HTMT dimaleate] showed a parasite growth of 95.1 ± 7.2%.

In the case of `Cc1c[nH]c(=O)n(CCCN2CCN(c3ccccc3OCC(F)(F)F)CC2)c1=O`, the parasite growth stood at 116 ± 6.9%.

`CCCN(CC1CC1)c1nc(C)nc(Nc2c(Cl)cc(Cl)cc2Cl)c1Cl` returned a parasite growth of 116 ± 14%.

`CN1C(C(=O)Nc2ccccn2)=C(O)c2ccccc2S1(=O)=O` [Piroxicam] gave a parasite growth of 153 ± 34%.

In turn, `CC(C)c1onc(-c2c(Cl)cccc2Cl)c1COc1ccc(/C=C/c2cccc(C(=O)O)c2)c(Cl)c1` yielded a parasite growth of 95.6 ± 18%.

`CC1(CN2CCC(n3c(=O)[nH]c4ccccc43)CC2)OCc2ccccc2-n2cccc21` (stereo unspecified) yielded a parasite growth of 113 ± 47%.

The compound `CCOC(=O)C1=C(COCCN)NC(C)=C(C(=O)OC)C1c1ccccc1Cl` (stereo unspecified) [Amlodipine besylate] returned a parasite growth of 87.9 ± 30%.

For the compound `CN1C(=O)C(Cc2c[nH]c3ccccc23)NC1=S` (stereo unspecified) [Necrostatin-1], the parasite growth turned out to be 186 ± 6.6%.

`N=C(N)SCCc1c[nH]cn1` [Imetit dihydrobromide]: the parasite growth worked out at 91.9 ± 21%.

Compound `COc1ccc(CN(CCN(C)C)c2ccccn2)cc1` [Mepyramine maleate] gave a parasite growth of 115 ± 5.5%.

The compound `Cc1nc2c(OCc3ccccc3)cccn2c1CC#N` yielded a parasite growth of 153 ± 7.3%.

`C=C[C@@]1(C)CC(=O)[C@]2(O)[C@@]3(C)[C@@H](O)CCC(C)(C)[C@@H]3[C@H](O)[C@H](OC(C)=O)[C@@]2(C)O1` [Forskolin] yielded a parasite growth of 116 ± 2.3%.

Compound `NC(C(=O)O)c1ccc(C(=O)O)c(C(=O)O)c1` (racemic) returned a parasite growth of 101 ± 31%.

In turn, `CC(Cc1ccc(O)c(O)c1)(NN)C(=O)O` [(S)-(-)-Carbidopa] yielded a parasite growth of 147 ± 34%.

Regarding `CN1CCN(C2=Nc3cc(Cl)ccc3Nc3ccccc32)CC1` [Clozapine], the parasite growth turned out to be 178 ± 40%.

Take `COc1ccc2[nH]c([S+]([O-])Cc3ncc(C)c(OC)c3C)nc2c1` (stereo unspecified) [Omeprazole]: the parasite growth stood at 178 ± 7.3%.

Compound `Oc1c2ccccc2c2c3c(cccc13)N=N2` showed a parasite growth of 7.23 ± 4.4%.

`CC[C@H](NC(=O)c1c(C)c(-c2ccccc2)nc2ccccc12)c1ccccc1`: the parasite growth came to 98.6 ± 3.1%.

For the compound `Nc1nc(F)nc2c1ncn2[C@@H]1O[C@H](CO)[C@@H](O)[C@@H]1O` [Fludarabine], the parasite growth is 102 ± 10%.

In turn, `NS(=O)(=O)Cc1noc2ccccc12` [Zonisamide] came in with a parasite growth of 131 ± 2.2%.

For the compound `COc1ccc(NC(=O)c2ccc(-c3ccc(-c4noc(C)n4)cc3C)cc2)cc1OCCN(C)C`, the parasite growth was less than 0%.

`NC(=O)c1ccc2[nH]ccc2c1` returned a parasite growth of 91.2 ± 12%.

As to `c1ccc2sc(N3CCN(Cc4ccc5c(c4)OCO5)CC3)nc2c1` [2-[1-(4-Piperonyl)piperazinyl]benzothiazole], the parasite growth worked out at 113 ± 20%.

The compound `Cc1cc(C)c(/C=C2\C(=O)Nc3ccccc32)[nH]1` displayed a parasite growth of 198 ± 12%.
